Data as given in PubChem BioAssay (NCI).
The panel holds about 79,000 compounds, 15% with a hit somewhere; the sample as a whole holds those more often. Rule as the data show it: active = growth inhibition above about 70%; inactive = the rest.

Assays:
[1] = NCI Yeast Anticancer Drug Screen. Data for the rad50 strain (AID 155);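 also: 0% = growth of vehicle-only cultures of the same strain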; details: S. cerevisiae rad50 strain growth inhibition; at 50.0 µM; stronger effect = higher value
Summary of the method: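 DNA repair mutant yeast, compound exposure, growth read-out; inhibition is taken relative to vehicle.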

[2] = NCI Yeast Anticancer Drug Screen. Data for the mec2-1 strain (AID 157); details: S. cerevisiae mec2-1 strain, at 50.0 µM, stronger effect = higher value
Summary of the method: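 Mutant yeast (mec2-1) grown with compound; growth inhibition relative to vehicle control reported.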

[3] = NCI Yeast Anticancer Drug Screen. Data for the mlh1 rad18 strain (AID 175); details: S. cerevisiae mlh1 rad18 strain growth inhibition; at 50.0 µM; stronger effect = higher value
Summary of the method: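 Genetically defined yeast (DNA repair-deficient) exposed to compounds; growth inhibition determined relative to vehicle.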

Measured: growth inhibition

COc1ccc(/C=C(\C#N)c2ccc(Cl)cc2)cc1OC
inactive: [1] -2.05% | [2] -8% | [3] -1.15%

Cc1ccc2c(c1)=N/C(=N\c1nc(O)c(O)[nH]1)N=2
inactive: [1] 7.4% | [2] -15.3% | [3] -4.55%

O=C1c2ccccc2C(=O)N1CNc1ccc(Cl)cn1
inactive: [1] -18.9% | [2] -43.9% | [3] -24.6%

COc1ccc(/C=C/C(=O)c2ccc(Cl)cc2)c(OC)c1
inactive: [1] 20.5% | [2] -11.9% | [3] 8.75%

COc1cc(-c2cc(=O)c3c(O)cc(O)cc3o2)cc(OC)c1OC
inactive: [1] -8.15% | [2] -10.7% | [3] 40%

COc1cc(/C=N/NC(=O)c2cccs2)cc(OC)c1OC
inactive: [1] -12.8% | [2] -26.1% | [3] -13.3%

O=[N+]([O-])c1cccc(C=Nc2cccc(C(F)(F)F)c2)c1
inactive: [1] 6.95% | [2] 4.35% | [3] -12.2%

N#CC1(c2ccc(Cl)cc2)CCCC1
inactive: [1] -15.3% | [2] -44% | [3] -14.8%

c1cc[n+](CCNCC[n+]2ccccc2)cc1
inactive: [1] 8.55% | [2] -7.75% | [3] 36.6%

N#C/C(=C/c1c(O)ccc2ccccc12)C(N)=O
inactive: [1] 33.7% | [2] 18.4% | [3] 60.9%

CCCCCCCCCCCC(O)CCCCC (stereo not drawn)
inactive: [1] -15% | [2] -48.4% | [3] -38.9%
